Compounds without any hit were thinned out: in the full panel of roughly 83,000, 20% have a hit.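 Growth was measured after 48 h exposure to one concentration of compound in 96-well plates. Values under 10 count as active.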 The source made the active and inactive calls.
How the values were obtained:
Assay in all cases: NCI-60 one-dose screen, 48 h (100 = growth as untreated, 0 = no growth, -100 = all killed)
Conditions in all cases: 10 µM unless noted
HCT-15 colon = test system: HCT-15 colon
HT29 colon = test system: HT29 colon
SNB-75 CNS = test system: SNB-75 CNS
SNB-19 CNS = test system: SNB-19 CNS
U251 CNS = test system: U251 CNS
PC-3 prostate = test system: PC-3 prostate
SK-MEL-5 melanoma = test system: SK-MEL-5 melanoma
UACC-62 melanoma = test system: UACC-62 melanoma
LOX IMVI melanoma = test system: LOX IMVI melanoma
SK-MEL-28 melanoma = test system: SK-MEL-28 melanoma

Measured: growth

ClC(Cl)c1nc(-c2cccs2)n2nc(-c3ccccc3)cc2n1
active: HCT-15 colon 0.506% | HT29 colon -3.99% | SNB-19 CNS -5.22% | U251 CNS -9.39% | PC-3 prostate -32.3% | SK-MEL-28 melanoma -45.9%
inactive: SNB-75 CNS 48% | SK-MEL-5 melanoma 89.8% | UACC-62 melanoma 23.6% | LOX IMVI melanoma 83.5%

CC1=CC(=O)CC(C)(C)[C@@]1(O)/C=C/C(C)=C\C(=O)O
active: HCT-15 colon -23.1% | HT29 colon -36.9% | SNB-75 CNS -41.2% | SNB-19 CNS -9.04% | U251 CNS -18.5% | PC-3 prostate -7.5% | SK-MEL-5 melanoma -83% | UACC-62 melanoma -56.9% | LOX IMVI melanoma -75.8%

COc1cc(C2=NN(C(C)=O)C(c3ccc(N4CCOCC4)cc3)C2)cc(OC)c1OC (configuration not stated)
inactive: HCT-15 colon 107% | HT29 colon 109% | SNB-75 CNS 96% | SNB-19 CNS 98.6% | U251 CNS 104% | PC-3 prostate 106% | SK-MEL-5 melanoma 97.7% | UACC-62 melanoma 87.8% | LOX IMVI melanoma 98.1%

CCN1C(=O)N(CC)C2SC(N/N=C/c3ccc(F)cc3)=NC21 (configuration not stated)
active: HT29 colon 3.77%
inactive: HCT-15 colon 14.9% | SNB-75 CNS 38.2% | SNB-19 CNS 28.1% | U251 CNS 15% | PC-3 prostate 30.3% | SK-MEL-5 melanoma 15.3% | UACC-62 melanoma 33.6% | LOX IMVI melanoma 14.1% | SK-MEL-28 melanoma 58.9%

CC(=O)Oc1ccc(CCN2C(=O)CSC2=S)cc1
inactive: HCT-15 colon 62.3% | HT29 colon 107% | SNB-75 CNS 103% | SNB-19 CNS 94.9% | U251 CNS 104% | PC-3 prostate 78.2% | SK-MEL-5 melanoma 86% | UACC-62 melanoma 85.7% | LOX IMVI melanoma 41.6%

Cc1nn(-c2ccccc2)cc1/C=N/Nc1nc(Nc2ccccc2)nc(Nc2ccc(S(N)(=O)=O)cc2)n1
active: HCT-15 colon 7.54% | HT29 colon 5.91% | SNB-19 CNS 7.01% | U251 CNS -22.3% | PC-3 prostate 1.45% | SK-MEL-5 melanoma -44.3% | UACC-62 melanoma -27.8% | LOX IMVI melanoma -25.7% | SK-MEL-28 melanoma -13.9%
inactive: SNB-75 CNS 44.8%

CC1CCN(S(=O)(=O)c2ncsc2-c2ccccc2)CC1
inactive: HCT-15 colon 79% | HT29 colon 88.5% | SNB-75 CNS 55.6% | SNB-19 CNS 83% | U251 CNS 57.9% | PC-3 prostate 80.8% | SK-MEL-5 melanoma 96.8% | UACC-62 melanoma 96.5%

CCC(C)[C@H]1OC(=O)[C@H](C(C)C)N(C)C(=O)[C@@H](C(C)C)OC(=O)[C@H](C(C)C)N(C)C(=O)[C@@H](C(C)CC)OC(=O)[C@H](C(C)C)N(C)C1=O (some centres not stated)
inactive: HCT-15 colon 11.4% | SNB-19 CNS 18.1% | U251 CNS 12.5% | PC-3 prostate 12.1% | SK-MEL-28 melanoma 32.2%
active: HT29 colon 6.93% | SNB-75 CNS -2.11% | SK-MEL-5 melanoma -31.5% | UACC-62 melanoma 6.11% | LOX IMVI melanoma 7.89%

COc1ccc(/C=C/C(=O)c2nnn(-c3ccc(C(=O)O)cc3)c2C)cc1OC
inactive: HCT-15 colon 89.6% | HT29 colon 102% | SNB-75 CNS 99.1% | SNB-19 CNS 96.3% | U251 CNS 93.8% | PC-3 prostate 97.7% | SK-MEL-5 melanoma 103% | UACC-62 melanoma 90.3% | LOX IMVI melanoma 76.2%

COc1cc2c3c(n(CCCN4CCC[C@H]4C(N)=O)c(=O)c2cc1OC)-c1cc2c(cc1C3=O)OCO2
inactive: HCT-15 colon 11.9% | SNB-75 CNS 12% | SNB-19 CNS 21.2% | PC-3 prostate 39.7%
active: HT29 colon 6.94% | U251 CNS -21.6% | SK-MEL-5 melanoma -46.1% | UACC-62 melanoma -43.5% | LOX IMVI melanoma -28.3%

COc1ccc(Oc2ccc(C3CC(c4cc(OC)c(OC)c(OC)c4)=NN3C(C)=O)cc2)cc1 (configuration not stated)
active: SK-MEL-5 melanoma 1.54%
inactive: HCT-15 colon 18.5% | HT29 colon 31.7% | SNB-75 CNS 46% | SNB-19 CNS 30.8% | U251 CNS 24.9% | PC-3 prostate 18.3% | UACC-62 melanoma 28.9% | LOX IMVI melanoma 35.8% | SK-MEL-28 melanoma 43.3%

O=C1/C(=C/c2ccc([N+](=O)[O-])cc2)SC(=Nc2ccccc2)N1Nc1ccccc1
inactive: HCT-15 colon 39.3% | HT29 colon 42.3% | SNB-75 CNS 73.2% | SNB-19 CNS 60.2% | U251 CNS 44.4% | PC-3 prostate 62.1% | SK-MEL-5 melanoma 92% | UACC-62 melanoma 55.8% | LOX IMVI melanoma 19.3%

CC[C@H](C)[C@H]1NC(=O)[C@@H]([C@H](O)C(C)C)NC(=O)[C@@H](C)N(C)C(=O)[C@H](C)N(C)C(=O)[C@H](CC(C)C)NC(=O)[C@H](CC(C)C)N(C)C(=O)[C@H](C)N(C)C1=O
active: HCT-15 colon 1.74% | HT29 colon 3.09% | SNB-19 CNS 5.15% | U251 CNS 1.21% | PC-3 prostate 5.5% | SK-MEL-5 melanoma -12.4% | UACC-62 melanoma -3.83% | LOX IMVI melanoma -1.35% | SK-MEL-28 melanoma -9.11%
inactive: SNB-75 CNS 11.2%
